The panel holds about 83,000 compounds, 20% with a hit somewhere; the sample as a whole holds those more often.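 Interpretation: 100, growth as untreated; towards 0, rising growth inhibition; 0, no net growth; 0 to -100, cell death. Compounds scoring below 10 were considered active.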 Calls of active or inactive are those of the source.

The assay deals with MDA-MB-468 breast. The assay can be described thus: NCI-60 one-dose screen, 48 h (100 = growth as untreated, 0 = no growth, -100 = all killed). Particulars: 10 µM unless noted.
On to `C/C(N)=C(\C#N)C(=O)c1ccccc1`, for which the growth was 97.7% (inactive).

In the case of `NC(=O)C1(N2CCCCC2)CCN(CCCC(=O)c2ccc(F)cc2)CC1`, the growth was -10.6% (active).

As to `S=c1[nH]cccc1-c1nnc2n1Nc1nc3ccccc3cc1CS2`, the growth is 102% (inactive).

For the compound `O=c1[nH]c2cc(Cl)c(Cl)cc2o1`, the growth was 111% (inactive).

For `OCCNc1nc(Nc2ccc(Cl)c(Cl)c2)nc2ccccc12`, the growth was -10.6% (active).

As for `O=C(NCO)c1ccccc1`, the growth is 110% (inactive).

Turning to `NS(=O)(=O)c1ccc(C(=O)NN2C(=O)c3c(Br)c(Br)c(Br)c(Br)c3C2=O)cc1`, the growth was 111% (inactive).

Consider `O=C(/C(=C/c1ccc([N+](=O)[O-])cc1)SCc1ccc(F)cc1)c1ccc(F)cc1`, for which the growth was 83.7% (inactive).

Turning to `c1cncc(-c2csc(-c3c[nH]c4ccccc34)n2)c1`, the growth was 99.1% (inactive).

As for `FC(F)(F)c1cc(-c2nnc3n2N=C(Cl)CS3)cc(C(F)(F)F)c1`, the growth is 84.4% (inactive).

For the compound `C/C(=N\O)C1(O)CCCCC1`, the growth was -9.98% (active).

Take `CCOC(=O)C1(N)CCCCC1`: the growth is 105% (inactive).

With `CCOC(=O)c1c(C)nc2c(c1N)C(=O)C(=O)N2Cc1ccc(OC)cc1`, the growth is 95% (inactive).

For the compound `CCN(CC)CC(C)Nc1ccc(C)c2sc3ccccc3c(=O)c12` (stereo not given), the growth was 57.7% (inactive).

As to `COc1ccc2c(c1)c(-c1nc(-c3ccc4ccccc4c3)cs1)cn2C`, the growth was 10.4% (inactive).

`C=CCN1C(=O)c2cccc3c(N4CCOCC4)ccc(c23)C1=O`: the growth is -40% (active).

For `CCN1CCN(c2cc(C(=O)Nc3nc(-c4cc(OC)c(OC)c(OC)c4)cs3)cc(C(F)(F)F)c2)CC1`, the growth was 84.8% (inactive).

Turning to `Cc1ccc(NS(=O)(=O)c2ccc3c(c2)C(=O)CC(c2ccc(C(=O)C(C)C)cc2)N3)cc1C` (stereo not given), the growth is -3.79% (active).

On to `C=CC(COC(c1ccccc1)(c1ccccc1)c1ccccc1)N(CC)CC` (stereo not given), for which the growth was 14.5% (inactive).

Consider `O=c1oc2c(cnc3ccccc32)cc1-c1ccsc1`, for which the growth is 85.5% (inactive).

As for `Clc1ccc2c(c1)NC1(CCSc3ccccc31)n1nccc1-2` (stereo not given), the growth was 106% (inactive).

`C=C(C)[C@@H]1CC[C@@]2(C(=O)O)CC[C@]3(C)C(CCC4[C@@]5(C)CCC(OS(=O)(=O)c6ccccc6)C(C)(C)C5CC[C@]43C)C12` (stereo not given in full): the growth is 53.9% (inactive).

As for `COc1ccc(C(=S)N2CCN(c3cccc(C)c3)CC2)cc1OC`, the growth is 66.3% (inactive).

Turning to `Cc1cc2cc3ccc(N(C)C)cc3nc2cc1N`, the growth was -56.8% (active).

`O=C1c2cccnc2C(=O)c2c1c(C(=O)OCCc1ccccn1)c1ccccn21`: the growth is -23% (active).

Take `N#C/C(=C\c1ccc(-c2cccc(Cl)c2)o1)C(=O)Nc1ncc(Cc2ccc(Cl)cc2)s1`: the growth was 47% (inactive).

For `Nc1ccc2c(c1)Cc1cc(Cl)c(Cl)cc1-2`, the growth is 34.4% (inactive).

Take `COc1ccccc1CNCCN1C(=O)c2ccc3c4c(ccc(c24)C1=O)C(=O)N(CCNCc1ccccc1OC)C3=O`: the growth is -92.8% (active).

In the case of `CCCc1cn(CC(=O)Nc2nc3ccccc3s2)nn1`, the growth is 110% (inactive).

`O=C1C=CC(Nc2ccccc2[N+](=O)[O-])C1Nc1ccccc1[N+](=O)[O-]` (stereo not given): the growth was -97.4% (active).

In the case of `N#Cc1c(Nc2ccccc2)nn2c(-c3ccc([N+](=O)[O-])cc3)ccnc12`, the growth was 106% (inactive).

With `CS(=O)(=O)N(c1cc(-c2ccc3ncnc(Nc4cccc(Cl)c4)c3c2)cnc1Cl)S(C)(=O)=O`, the growth was -42.1% (active).

With `COc1ccc(N2CCC(=O)NC2=S)cc1`, the growth was 100% (inactive).

`CC(=O)N1Cc2ccccc2C(C)Cc2cc(Cl)ccc21` (stereo not given): the growth is 113% (inactive).

On to `O=S(c1ccccc1)c1ccc2nnnn2n1` (stereo not given), for which the growth is 112% (inactive).

Turning to `NC(=O)C(=Cc1ccc(Cl)cc1)C(N)=O`, the growth is 3.1% (active).

With `C=C1C(=O)O[C@H]2[C@H]1CC/C(COC(=O)N[C@@H](Cc1c[nH]c3ccccc13)C(=O)OC)=C\CC[C@@]1(C)O[C@@H]21`, the growth was -16.4% (active).

As to `CCCCCCNC(=O)Oc1ccc(/C(=C(/C)Cc2ccc(OC)cc2)c2ccc(OCCN(C)C)cc2)cc1`, the growth was 62.9% (inactive).

Take `Cc1[nH]nc2c1C(c1cnn(C)c1)C(C#N)=C(N)O2` (stereo not given): the growth was 92.4% (inactive).

Regarding `COc1ccc(C(=O)N2N=C(c3ccc(Br)cc3)CC2c2cn(-c3ccccc3)nc2-c2ccccc2)cc1` (stereo not given), the growth was 69% (inactive).

For the origin of these results see PubChem BioAssay (NCI).
